The test in a line: p16 Derepression/Induction Secondary Assay for qHTS Assay for Epigenetic Modulators. Conditions: H358 cells, p16 mRNA RT-qPCR, 72 h; hits give high values. The source says: NIH Molecular Libraries Screening Centers Network [MLSCN] NIH Chemical Genomics Center [NCGC] MLSCN Grant: 1 X01 MH079860-01 Assay Provider: Elisabeth D. Martinez, University of Texas SW Medical Center NCGC Assay Overview: This secondary assay characterizes selected actives identified in the qHTS of the Locus Derepression (LDR) assay (PubChem AID 597). The LDR assay detects the derepression of a GFP reporter that is stably integrated in a region of the genome of murine c127i mammary cells that is presumably silenced. Compounds that cause derepression of the locus to express GFP are identified by enumerating GFP positive cells using a laser-scanning microplate cytometer. Selected LDR actives were assayed for the induction of p16 gene expression, a gene silenced by dense methylation of its promoter. […]
NCGC Assay Protocol Summary Exponentially growing H358 non-small cell lung cancer cells were treated daily with fresh media containing the indicated concentrations of compounds for 72 hr. Cellular RNA was extracted, quantified, DNAse treated and reverse transcribed. The resulting cDNA was amplified in TaqMan real time quantitative PCR assays (Applied Biosystems) containing validated primers specific for p16 (Hs00233365_m1). […] Gene expression was measured by fold-induction over control DMSO-treated samples (36-37 average cycle time). […]

Unmarked numbers belong to inactive results.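 The calls were made as follows: active = compound lifting p16 RNA above DMSO-treated cells by a clear fold change, a shift of a few PCR cycles; inactive = the rest, including any drop in level.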

As to `CN1CSC(=S)N(C)C1`, the fold change is 1.

Values taken from PubChem BioAssay AID1041 (National Center for Advancing Translational Sciences (NCATS), 2008).
